Compound activity deposited in PubChem BioAssay by National Center for Advancing Translational Sciences (NCATS).
FLuc inh: blocks purified firefly luciferase enzyme activity. purified P. pyralis luciferase, luminescence, biochemical. Potency, µM (highest dose often 115 µM), actives largely listed as inhibitors. 2.5% of 76,000 active. P08659; note: nearly all actives have a fitted effect of over 65% in size
Target sequence (P08659 whole entry, looked up): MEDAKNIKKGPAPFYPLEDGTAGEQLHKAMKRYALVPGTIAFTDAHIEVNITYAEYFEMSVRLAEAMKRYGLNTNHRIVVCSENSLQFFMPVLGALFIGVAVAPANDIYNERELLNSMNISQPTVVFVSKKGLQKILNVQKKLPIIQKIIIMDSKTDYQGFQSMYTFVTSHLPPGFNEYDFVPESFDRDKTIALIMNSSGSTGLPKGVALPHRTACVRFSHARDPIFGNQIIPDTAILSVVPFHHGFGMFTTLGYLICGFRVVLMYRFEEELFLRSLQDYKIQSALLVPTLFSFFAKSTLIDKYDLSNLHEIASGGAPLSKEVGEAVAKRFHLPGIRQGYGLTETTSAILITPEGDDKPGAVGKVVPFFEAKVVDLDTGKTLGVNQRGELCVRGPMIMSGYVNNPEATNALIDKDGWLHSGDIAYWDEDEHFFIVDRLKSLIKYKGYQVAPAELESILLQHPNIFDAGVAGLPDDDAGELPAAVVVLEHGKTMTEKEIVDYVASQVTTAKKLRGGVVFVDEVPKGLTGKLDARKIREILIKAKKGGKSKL
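Inhibitors were tested against purified firefly luciferase in a biochemical, low-substrate format (both substrates at 10uM) and luminescence measured with a CCD imager.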
NPR1 antag: human Npr1 receptor antagonism | P16066 | HEK293 hNpr1 GloSensor cGMP, ANP-stimulated luminescence | Potency, µM (highest dose often 46.3 µM), actives largely listed as inhibitors | 1.6% of 76,000 active; calls by dose curve; note: nearly all actives have a fitted effect of over 60% in size
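HEK293 cells stably expressing human Npr1 and cGMP GloSensor pGS-40F, loaded 2 h with 2% GloSensor reagent, given compound 30 min at room temperature. Luminescence read before and 20 min after 0.1 nM hNppA.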
HEK293 viab: cell viability loss counter-screen. HEK-293-SNCA-luc viability, GF-AFC fluorescence, 24 h. Potency, µM (highest dose often 57.1 µM), usual class: cytotoxic. 0.12% of 150,000 active. AID 1671193; note: nearly all actives have a fitted effect of over 30% in size
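HEK-293-SNCA-luc cells (1500/well) plated 24 h, then exposed 24 h to a dilution series; GF-AFC added 30 min at 37C, fluorescence 405/540 nm; normalised to medium-only and DMSO wells, Hill fit.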
SNCA expr inhib: reduces expression of the alpha-synuclein gene | HEK-293 SNCA-luciferase knock-in, luminescence, 24 h | Potency, µM (series often up to 57.2 µM), most hits filed as inhibitors | 0.17% of 140,000 active | AID 1671194; note: nearly all actives have a fitted effect of over 45% in size
3T3 cytotox: cytotoxic compounds in NIH 3T3 cells; NIH 3T3 viability, CellTiter-Glo ATP luminescence, 48-72 h; Potency, µM (top dose mostly 96.7 µM), most hits filed as inhibitors; 4.3% of 94,000 active; note: nearly all actives have a fitted effect of over 55% in size
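ATP-dependent luminescence (CellTiter-Glo) served as the viability signal for NIH 3T3 cells treated with compound for 48 or 72 hr at 37 °C.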
HEK cytotox: HEK 293 cell cytotoxicity; AID 1345083; 6.6% of 94,000 active; HEK 293 viability, ATP luminescence (CellTiter-Glo), 48-72 h; Potency, µM (titrated, usually from 115 µM), most hits filed as inhibitors; note: nearly all actives have a fitted effect of over 60% in size
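HEK 293 seeded at 250 cells/well receive compound via pintool. After 48 or 72 hr at 37 degree Celsius, 5% CO2 and 95% humidity, CellTiter-Glo is dispensed and luminescence read following 10 min at room temperature.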
Each line names hits and unclear results; the compound was inactive in the other large screens; ! = a repeat was not active. Compounds with a hit are over-represented: about 7.4% of the library has one in this group of screens. Unless noted, calls come from the whole dose curve; as a rule, active = well fitted curve in the direction sought with a large enough effect; inconclusive = small, poorly fitted or top-dose-only effect, or another doubt; inactive = no such curve, though single readings can be large; an effect the other way counts as inactive or inconclusive.

CC1=C[C@@H](CN2CCC(C(N)=O)CC2)[C@H](C(C)C)C[C@H]1Cc1nnc(-c2ccc(C)cc2)o1	3T3 cytotox 32µM, HEK cytotox 35µM
COCCNC(=O)[C@H]1C[C@H](Oc2ccccc2)CN1Cc1cccc(C)c1	HEK cytotox 13µM
COc1ccc(C(=O)N[C@H]2CCOC[C@H]2C2CCOCC2)cc1O	none
N#Cc1cccc(C(=O)N2CCCC(n3cc(-c4nc(C5CC5)no4)nn3)C2)c1 (stereo not given)	3T3 cytotox inconclusive, HEK cytotox inconclusive
Cc1ccc(S(=O)(=O)N2CCCC(Cn3c(C4CC4)nc4cccnc43)C2)cc1 (stereo not given)	NPR1 antag inconclusive, HEK cytotox inconclusive
CCOCCOC1CCN(C(=O)c2cccc3[nH]ccc23)CC1	FLuc inh 35µM
CC(C)c1noc(C2CCCN2C(=O)c2cc(-c3cccs3)n(C)n2)n1 (stereo not given)	FLuc inh 31.6µM
CC1(c2ccccc2)N(Cc2ccccc2C#N)C(=O)OC12CCN(C(=O)Cc1ccccn1)CC2 (stereo not given)	3T3 cytotox 28µM
CCn1cnnc1CC1CCN(C(=O)c2ccc3cc[nH]c3c2)C1 (stereo not given)	none
Cc1ccc(-c2ncc(C(=O)NCCN(C)C3CCCCC3)c(-c3ccncc3)n2)cc1	3T3 cytotox 25µM, HEK cytotox 20µM
COc1ccc(CN2CC3(CCN(C(=O)c4ccc(F)c(Cl)c4)CC3)C2=O)cc1	3T3 cytotox inconclusive, HEK cytotox inconclusive
O=C(NCCCc1ccccc1F)[C@@]12CNC[C@@H]1CN(Cc1ccccc1)C2	3T3 cytotox 28.2µM, HEK cytotox 44.7µM
O=C1NC(=NC2CCCC2)C2(CCCN(Cc3ccccc3)C2)N1c1cc(F)cc(F)c1 (stereo not given)	none (no result: FLuc inh, NPR1 antag)
c1ccc(CNc2cc3c(cn2)CN(Cc2cccnc2)CCN3)cc1	none
NC1CC(c2cc(N3CCN(CCOc4ccccc4)CC3)ncn2)C1 (stereo not given)	3T3 cytotox inconclusive, HEK cytotox 22µM
Cc1cccc(C(=O)N2[C@@H]3CC[C@H]2CC(NC(=O)c2cnc(C)cn2)C3)c1 (stereo not given in full)	3T3 cytotox inconclusive
O=C(Nc1ccccc1)Nc1cccc(-c2nnc3n2CCCC3)c1	none
Cc1noc(C)c1-c1cc(-c2ccccc2C(F)(F)F)cn2cncc12	3T3 cytotox inconclusive, HEK cytotox 71µM
O=C(NCc1cccc(F)c1)C1CCN(C(=O)c2ncn3c2COC(c2ccccc2)C3)CC1 (stereo not given)	FLuc inh 5µM, HEK293 viab inconclusive, HEK cytotox inconclusive
NC1CC(c2nnc(COc3ccc4c(c3)CCNCC4)n2C2CC2)C1 (stereo not given)	3T3 cytotox inconclusive, HEK cytotox 17.8µM!
O=C(NC1CCCN(c2ccnc3ccnn23)C1)c1cccc(Br)c1 (stereo not given)	3T3 cytotox inconclusive, HEK cytotox 79.4µM (no result: FLuc inh, NPR1 antag)
CN(C)CC1(O)CCC2(CCN(C(=O)c3[nH]nc4c3COc3ccccc3-4)CC2)CC1	none
O=C(c1cccc(Cl)c1F)N1CCN(Cc2cccc(Nc3nccs3)n2)CC1	none (no result: FLuc inh, NPR1 antag, SNCA expr inhib, 3T3 cytotox, HEK cytotox)
O=C(O)C[C@H](O)C[C@H](O)C=Cc1c(C2CC2)nc2ccccc2c1-c1ccc(F)cc1	SNCA expr inhib inconclusive (no result: FLuc inh, NPR1 antag, 3T3 cytotox, HEK cytotox)
COc1ccccc1-c1cc2c(ccn2C)c(C(=O)NCCc2cnc[nH]2)n1	3T3 cytotox inconclusive, HEK cytotox inconclusive
COCCN1C(=O)CCc2cc(NC(=O)c3ccc4c(c3)OCO4)ccc21	FLuc inh 39.8µM, HEK cytotox inconclusive
Cn1ccc2ccc(-c3nc(C4CCOC4)no3)cc21 (stereo not given)	FLuc inh 35.5µM, 3T3 cytotox inconclusive
O=C(COc1ccccc1)N1CCOCC12CCN(Cc1ccccc1)CC2	SNCA expr inhib inconclusive, 3T3 cytotox inconclusive, HEK cytotox 45µM
O=C1NCc2ccccc2CC12CCCN2Cc1ccc(F)cc1 (stereo not given)	none (no result: FLuc inh, NPR1 antag)
CC1=C[C@@H](CN2CCC(C(N)=O)CC2)[C@H](C(C)C)C[C@H]1Cc1nnc(-c2ccc(N(C)C)cc2)o1	3T3 cytotox 35µM, HEK cytotox 40µM
O=C1NC(=NC2CCCCC2)C2(CCN(Cc3ccccc3)C2)N1c1cc(F)cc(F)c1 (stereo not given)	HEK293 viab inconclusive, SNCA expr inhib inconclusive, 3T3 cytotox 31.6µM, HEK cytotox inconclusive (no result: FLuc inh, NPR1 antag)
C=CCO[C@@H]1C[C@H]2C(=O)Nc3ccc(-c4ccccc4)cc3C(=O)N2C1	3T3 cytotox inconclusive, HEK cytotox inconclusive
CCCN(C)c1nccnc1OC1CCN(C(=O)C2CCCCC2)C1 (stereo not given)	FLuc inh inconclusive, HEK cytotox inconclusive
O=C(NCc1ccc(F)cc1F)c1noc(-c2ccc3c(c2)OCO3)n1	FLuc inh inconclusive, 3T3 cytotox inconclusive, HEK cytotox inconclusive
CC1(C)[C@H](Cc2cc(CCO)on2)C[C@@H]1NCc1cccnc1	none
O=S(=O)(NCCc1noc(-c2ccncc2)n1)c1ccc(F)cc1	HEK cytotox inconclusive
CC1(CCCCc2ccccc2)COc2ccc(C(=O)NCc3ccncc3)cc2N1 (stereo not given)	NPR1 antag inconclusive, 3T3 cytotox inconclusive, HEK cytotox 89µM
COc1ccc(-c2cc(N3CCC(NC(=O)COc4cccc(C)c4)CC3)n[nH]2)cc1	NPR1 antag inconclusive, 3T3 cytotox 39.8µM, HEK cytotox inconclusive
COc1cccc(C(O)c2nc(C(=O)Nc3ccc(OC)c(OC)c3)c(C)o2)c1 (stereo not given)	FLuc inh 25µM, HEK cytotox inconclusive
COc1cccc(-c2noc(Nc3cc(OC)c(OC)c(OC)c3)n2)c1	FLuc inh inconclusive, HEK293 viab inconclusive, 3T3 cytotox inconclusive, HEK cytotox 44.7µM
CC(O)(C#Cc1ccc2c(c1)N(c1nc(N)ncc1Cl)CC2)c1nccs1 (stereo not given)	none (no result: FLuc inh, NPR1 antag, 3T3 cytotox, HEK cytotox)
Cc1ccc(CN2C(=O)[C@@H]3C[C@@H](O)CN3C3(CN(C4CCOCC4)C3)C2=O)o1	none
CC1(C(=O)N2CCN(Cc3ccc4c(c3)OCO4)CC2)CCCCC(=O)N1 (stereo not given)	none
COc1ccc2[nH]c3c(c2c1)CCNC31CCN(C(=O)c2cccn2C)CC1	SNCA expr inhib 25µM, 3T3 cytotox inconclusive, HEK cytotox inconclusive
Cc1ccc(-c2cc(C(=O)NCc3cccs3)c3cnn(C)c3n2)c(C)c1	3T3 cytotox inconclusive, HEK cytotox inconclusive (no result: FLuc inh, NPR1 antag)
